These results are taken from the supplement of paper PMC3545927.

The list shows a part of the results. The hit rate among all sequences tested is not known here.

For the assay, the target named is furin, P09958. The assay is described as follows: furin cleavage Z-score vs untreated control; higher = more cleavage, active = 3.5 or more, inactive = 1 or less, 8 variable residues between constant flanks. A digest of the protocol: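 Read counts from sequencing released DNA gave abundance for each bead-bound 8-mer peptide–cDNA fusion cut by purified furin over 7.5, 15 or 30 min. The cleavage Z-score compares log counts with furin-free reactions after lowess adjustment and median absolute deviation scaling.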
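Further: purified furin at 1:10 enzyme:substrate in 50 mM HEPES pH 7.5.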

Chain of furin, P09958 (P09958 whole entry, the tested form may be a part): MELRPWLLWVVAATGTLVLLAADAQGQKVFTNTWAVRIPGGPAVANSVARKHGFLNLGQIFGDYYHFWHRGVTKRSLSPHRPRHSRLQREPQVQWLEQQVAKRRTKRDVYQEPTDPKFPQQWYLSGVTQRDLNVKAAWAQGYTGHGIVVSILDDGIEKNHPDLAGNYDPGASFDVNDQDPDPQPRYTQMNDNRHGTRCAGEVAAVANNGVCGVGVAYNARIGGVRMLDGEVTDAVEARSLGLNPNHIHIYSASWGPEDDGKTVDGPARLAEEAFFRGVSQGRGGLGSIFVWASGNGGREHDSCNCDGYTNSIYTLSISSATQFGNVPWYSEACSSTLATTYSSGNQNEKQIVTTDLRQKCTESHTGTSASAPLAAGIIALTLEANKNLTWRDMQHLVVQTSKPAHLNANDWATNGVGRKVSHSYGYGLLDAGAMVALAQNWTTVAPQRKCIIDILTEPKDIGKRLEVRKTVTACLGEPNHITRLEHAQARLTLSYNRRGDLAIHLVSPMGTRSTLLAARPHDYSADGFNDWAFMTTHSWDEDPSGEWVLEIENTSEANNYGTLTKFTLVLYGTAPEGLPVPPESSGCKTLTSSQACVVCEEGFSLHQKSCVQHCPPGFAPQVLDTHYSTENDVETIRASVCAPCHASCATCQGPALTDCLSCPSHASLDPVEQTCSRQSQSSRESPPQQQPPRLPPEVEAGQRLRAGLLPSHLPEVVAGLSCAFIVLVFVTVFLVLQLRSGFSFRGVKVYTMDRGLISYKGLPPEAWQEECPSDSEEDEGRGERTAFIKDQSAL

As to CAVQNEITLTAGNASASA [HC976], the “furin cleavage Z-score” value (7.5 min) is -0.158 (inactive), the “furin cleavage Z-score” value (15 min) was -0.101 (inactive) and the “furin cleavage Z-score” value (30 min) was 0.696 (inactive).

In the case of CAVVCISMSYAGNASASA [HC85], the “furin cleavage Z-score” value reads like this: (7.5 min) -1.62 (inactive); (15 min) -2.02 (inactive); (30 min) -0.461 (inactive).

In the case of CARGCRARRGAGNASASA [FS-1060], the “furin cleavage Z-score” value is, setting by setting: (7.5 min) 3.97 (active); (15 min) 3.87 (active); (30 min) 2.93.

For the sequence CAQRRRARRGAGNASASA [FS-850], the “furin cleavage Z-score” value (7.5 min) was 2.4, the “furin cleavage Z-score” value (15 min) is 2.13 and the “furin cleavage Z-score” value (30 min) is 0.325 (inactive).

In the case of CAEPHRARRGAGNASASA [FS-1451], the “furin cleavage Z-score” value is 5.81 (active) (7.5 min), 5.59 (active) (15 min) and 6.2 (active) (30 min).

CAQTPCSAHLAGNASASA [HC2482]: the “furin cleavage Z-score” value is -0.0432 (inactive) (7.5 min), 0.702 (inactive) (15 min) and 2.39 (30 min).

Regarding CASTPCSAHKAGNASASA [HC2574], the “furin cleavage Z-score” value runs as follows: (7.5 min) -0.715 (inactive); (15 min) 0.189 (inactive); (30 min) -1.56 (inactive).

In the case of CATSRSACQRAGNASASA [HC1391], the “furin cleavage Z-score” value was 0.0948 (inactive) (7.5 min), 0.314 (inactive) (15 min) and 0.239 (inactive) (30 min).

With CAREGRDGPKAGNASASA [FS-2003], the “furin cleavage Z-score” value by setting is: (7.5 min) 0.305 (inactive); (15 min) -0.0392 (inactive); (30 min) -2.05 (inactive).

Turning to CARFKRKLPKAGNASASA [FS-1948], the “furin cleavage Z-score” value by setting is: (7.5 min) 0.844 (inactive); (15 min) 1.94; (30 min) 3.55 (active).

As to CARFKRAAGKAGNASASA [FS-2259], the “furin cleavage Z-score” value is, setting by setting: (7.5 min) 11.2 (active); (15 min) 12.2 (active); (30 min) 9.21 (active).

CARKKRKSPKAGNASASA [FS-2268]: the “furin cleavage Z-score” value by setting is: (7.5 min) 0.83 (inactive); (15 min) 2.91; (30 min) 2.06.

Take CARFKRKDRMAGNASASA [FS-2553]: the “furin cleavage Z-score” value reads like this: (7.5 min) 4.28 (active); (15 min) 3.52 (active); (30 min) 4.13 (active).

As for CARSKRIAGKAGNASASA [FS-2811], the “furin cleavage Z-score” value is 0.535 (inactive) (7.5 min), -0.714 (inactive) (15 min) and 0.638 (inactive) (30 min).

Take CATTKRDAGKAGNASASA [FS-2474]: the “furin cleavage Z-score” value is, setting by setting: (7.5 min) -0.152 (inactive); (15 min) -0.387 (inactive); (30 min) 0.96 (inactive).

As for CARICRDIPKAGNASASA [FS-2029], the “furin cleavage Z-score” value was 3.76 (active) (7.5 min), 5.68 (active) (15 min) and 4.88 (active) (30 min).

Regarding CARPGRKDRRAGNASASA [FS-1067], the “furin cleavage Z-score” value by setting is: (7.5 min) 0.778 (inactive); (15 min) 1.1; (30 min) 0.538 (inactive).

With CAVRVCEKMAAGNASASA [HC1454], the “furin cleavage Z-score” value is, setting by setting: (7.5 min) -0.509 (inactive); (15 min) -1.63 (inactive); (30 min) -0.874 (inactive).

CAVVCCSMSLAGNASASA [HC2085]: the “furin cleavage Z-score” value by setting is: (7.5 min) -0.7 (inactive); (15 min) -0.0853 (inactive); (30 min) 0.456 (inactive).

As for CAACNWTRGEAGNASASA [HC482], the “furin cleavage Z-score” value reads like this: (7.5 min) 0.0668 (inactive); (15 min) 0.0745 (inactive); (30 min) -0.647 (inactive).

Consider CATTPYSGSWAGNASASA [HC57], for which the “furin cleavage Z-score” value is -0.402 (inactive) (7.5 min), -1.77 (inactive) (15 min) and -1.07 (inactive) (30 min).

As for CAVVCCSMSEAGNASASA [HC2092], the “furin cleavage Z-score” value reads like this: (7.5 min) 0.169 (inactive); (15 min) -0.137 (inactive); (30 min) 0.14 (inactive).

As to CAGKLPATQLAGNASASA [HC286], the “furin cleavage Z-score” value (7.5 min) is -0.891 (inactive), the “furin cleavage Z-score” value (15 min) is 0.888 (inactive) and the “furin cleavage Z-score” value (30 min) was -0.728 (inactive).

Consider CARFERAIGPAGNASASA [FS-2662], for which the “furin cleavage Z-score” value is 1.09 (7.5 min), 0.675 (inactive) (15 min) and 1.32 (30 min).

Regarding CARFKRLACMAGNASASA [FS-2488], the “furin cleavage Z-score” value (7.5 min) was determined as 1.67, the “furin cleavage Z-score” value (15 min) was 1.17 and the “furin cleavage Z-score” value (30 min) was 4.11 (active).

Turning to CARSWRLACEAGNASASA [FS-2610], the “furin cleavage Z-score” value (7.5 min) is -1.13 (inactive), the “furin cleavage Z-score” value (15 min) was -1.31 (inactive) and the “furin cleavage Z-score” value (30 min) is -0.906 (inactive).

CARSNRFSWMAGNASASA [FS-3088]: the “furin cleavage Z-score” value is 1.34 (7.5 min), 0.175 (inactive) (15 min) and 0.252 (inactive) (30 min).

As for CATFDRLQVLAGNASASA [HC1397], the “furin cleavage Z-score” value (7.5 min) was -1.63 (inactive), the “furin cleavage Z-score” value (15 min) is -1.93 (inactive) and the “furin cleavage Z-score” value (30 min) was -0.453 (inactive).

As for CARFKKLADMAGNASASA [FS-2414], the “furin cleavage Z-score” value (7.5 min) was -1 (inactive), the “furin cleavage Z-score” value (15 min) is -2.01 (inactive) and the “furin cleavage Z-score” value (30 min) was 0.965 (inactive).

Regarding CAQEKRSVFQAGNASASA [FS-2249], the “furin cleavage Z-score” value by setting is: (7.5 min) -0.752 (inactive); (15 min) 1.01; (30 min) 0.632 (inactive).

Consider CALTGRDKNQAGNASASA [HC684], for which the “furin cleavage Z-score” value (7.5 min) is -0.69 (inactive), the “furin cleavage Z-score” value (15 min) is -0.684 (inactive) and the “furin cleavage Z-score” value (30 min) was -0.181 (inactive).

With CARFKRLADMAGNASASA [FS-2489], the “furin cleavage Z-score” value was 2.25 (7.5 min), 3.3 (15 min) and 4.96 (active) (30 min).

For the sequence CARFKRAIFQAGNASASA [FS-3154], the “furin cleavage Z-score” value reads like this: (7.5 min) 3.12; (15 min) 6.07 (active); (30 min) 9.35 (active).

For the sequence CARAQRSPQQAGNASASA [FS-2129], the “furin cleavage Z-score” value reads like this: (7.5 min) -0.476 (inactive); (15 min) 0.539 (inactive); (30 min) 1.62.

In the case of CARFKRDPNQAGNASASA [FS-1891], the “furin cleavage Z-score” value reads like this: (7.5 min) 5.07 (active); (15 min) 6.2 (active); (30 min) 6.47 (active).

For CAPLTDFDQGAGNASASA [HC391], the “furin cleavage Z-score” value was -0.36 (inactive) (7.5 min), -0.0198 (inactive) (15 min) and -2.39 (inactive) (30 min).

As for CAVLAGIAYFAGNASASA [HC338], the “furin cleavage Z-score” value runs as follows: (7.5 min) -0.161 (inactive); (15 min) 0.738 (inactive); (30 min) -0.272 (inactive).

Consider CAEHTTPCSGAGNASASA [HC1975], for which the “furin cleavage Z-score” value was -1.73 (inactive) (7.5 min), -1.12 (inactive) (15 min) and 0.179 (inactive) (30 min).

On to CATYPCSGSWAGNASASA [HC1849], for which the “furin cleavage Z-score” value is -0.56 (inactive) (7.5 min), -0.736 (inactive) (15 min) and -0.826 (inactive) (30 min).

Turning to CARLRRLAEGAGNASASA [FS-2715], the “furin cleavage Z-score” value is -0.759 (inactive) (7.5 min), -0.389 (inactive) (15 min) and -0.211 (inactive) (30 min).

With CARYRRGFIHAGNASASA [FS-1810], the “furin cleavage Z-score” value is, setting by setting: (7.5 min) 1.59; (15 min) 3.75 (active); (30 min) 4.82 (active).

Take CARYRRHGTHAGNASASA [FS-1942]: the “furin cleavage Z-score” value was 3.5 (7.5 min), 5.79 (active) (15 min) and 6.5 (active) (30 min).

In the case of CARYRRVAEGAGNASASA [FS-1980], the “furin cleavage Z-score” value was 3.4 (7.5 min), 4.71 (active) (15 min) and 4.58 (active) (30 min).

With CARYRRVITVAGNASASA [FS-1844], the “furin cleavage Z-score” value is, setting by setting: (7.5 min) -0.325 (inactive); (15 min) -0.579 (inactive); (30 min) 0.939 (inactive).

With CARYRRWMKNAGNASASA [FS-2321], the “furin cleavage Z-score” value by setting is: (7.5 min) -1.37 (inactive); (15 min) -0.188 (inactive); (30 min) 2.73.

In the case of CARPWRPAEGAGNASASA [FS-2442], the “furin cleavage Z-score” value runs as follows: (7.5 min) -1.33 (inactive); (15 min) -0.417 (inactive); (30 min) 0.551 (inactive).
